Compounds with a hit are over-represented: about 2.8% of the library has one in this group of screens.
Smad3 FoxH1 inh – Smad3 (human) transcription factor binding inhibition; P84022; TR-FRET Smad3/Dy647-FoxH1 peptide binding, europium anti-His; inhibition, % at 25 µM; 0.29% of 88,000 active; AID 630;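 active = compounds that reduce the energy-transfer binding signal between the protein and its labelled peptide by more than half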;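 also: 0% = Smad3 plus labelled peptide maximal FRET and 100% = peptide-only background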
Target sequence (P84022 whole entry, looked up): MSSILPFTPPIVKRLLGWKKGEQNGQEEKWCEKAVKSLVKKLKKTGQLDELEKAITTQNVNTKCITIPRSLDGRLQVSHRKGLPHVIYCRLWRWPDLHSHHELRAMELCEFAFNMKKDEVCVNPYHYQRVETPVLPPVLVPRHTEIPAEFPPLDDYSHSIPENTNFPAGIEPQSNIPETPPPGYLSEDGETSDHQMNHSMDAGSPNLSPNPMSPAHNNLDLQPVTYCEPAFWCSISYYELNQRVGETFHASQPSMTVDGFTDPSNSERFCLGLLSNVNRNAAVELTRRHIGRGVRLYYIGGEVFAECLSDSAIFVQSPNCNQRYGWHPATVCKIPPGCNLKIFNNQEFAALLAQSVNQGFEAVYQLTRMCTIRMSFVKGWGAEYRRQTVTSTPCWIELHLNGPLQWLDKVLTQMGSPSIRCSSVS
ERa SRC1 pot – enhances coactivator binding to human estrogen receptor alpha | P03372 | TR-FRET ERalpha-LBD/SRC-Cy5 coactivator binding, 2 h; 100 = basal binding, no effect | coactivator binding (% of control), % at 25.6 µM | 1.3% of 86,000 active | AID 639; in the data active = activity above about 200%;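 also: binding measured in presence of low estradiol as agonist stimulus; 0% = peptide alone without receptor and 100% = receptor with peptide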
ERa coact inh – blocks coactivator binding to human estrogen receptor alpha. P03372. TR-FRET ER-alpha LBD / SRC-1 peptide, estradiol-bound. inhibition, % at 25.6 µM. 1.7% of 86,000 active. AID 629; in the data active = inhibition above about 50%;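 also: 0% = receptor plus peptide control and 100% = peptide only without receptor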
ERb coact inh – ER-beta (human) coactivator binding inhibition; TR-FRET ER-beta LBD / SRC1-Cy5 peptide binding; receptor agonist-loaded with 1 µM estradiol; inhibition, % at 25.6 µM; Q92731; 1.3% of 86,000 active; AID 633;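 active = compounds whose percent inhibition of the receptor-coactivator binding signal exceeds about 50% in the single-dose screen, limit read from the data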;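 also: 0% = receptor plus peptide wells without compound and 100% = peptide-only wells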
MRP1 act – MRP-1 activation. H69AR cells + doxorubicin, viability rescue, CellTiter-Glo. viability increase, % at 10 µM. 0.61% of 140,000 active. AID 799;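 active = viability gain under doxorubicin at or above a set limit, the compound median plus 3 SD, cut at about 4.7% in these data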;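 also: MRP-1 overexpressing cells given doxorubicin 25 µM after compound pretreatment; 18-22 h compound pretreatment then 72 h with doxorubicin before readout; 0% = doxorubicin-only wells and 100% = vehicle-treated cells without doxorubicin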
MRP reversal – MRP-mediated drug resistance reversal. H69AR cells + 2 uM doxorubicin, CellTiter-Glo, 72 h. differential viability (reversal), % at 10 µM. 0.04% of 85,000 active;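 active = viability drop by adding the cancer drug above about 55%, with treated viability meeting a 40% cutoff, limit read from the data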;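 also: viability without doxorubicin minus viability with 2 µM doxorubicin for each compound; larger differential means the compound sensitizes cells more to doxorubicin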
Numbers without * were called inactive; / = no result shown; [ ] = remark or other dose.

SMILES	Smad3 FoxH1 inh	ERa SRC1 pot	ERa coact inh	ERb coact inh	MRP1 act	MRP reversal
c1coc(-c2nnc(-c3ccc4c(c3)OCO4)o2)c1	2	60	65*[fluorescence artefact?]	48	0	7
Cc1nnc2sc(-c3ccncc3)nn12	-1	130	6	10	17*	25
COc1ccc2[nH]c(=O)c(CN(Cc3nnnn3Cc3ccco3)C3CCCCC3)cc2c1	19	73	32	28	-2	1
Fc1ccc(-c2nnc(-n3nnc4ccccc43)c3ccccc23)cc1	-2	157	58*	47	/	4
CCOC(=O)CC(Nc1nc(N2CCOCC2)nc(N2CCOCC2)n1)c1ccccc1Cl (stereo not given)	24	104	2	5	-4	-6
Cc1nn(C)c(C)c1NC(=O)CSc1nc(-c2ccccc2Cl)nc2c1cnn2-c1ccccc1	-19	162	74*[fluorescence artefact?]	49	-3	-26
O=C(c1sc2ccccc2c1Cl)N(Cc1cccs1)C1CCS(=O)(=O)C1 (stereo not given)	-13	89	58*[fluorescence artefact?]	4	-4	-1
CCNC(=O)CC1C(=O)N(c2ccccc2)C(=O)N1CCc1ccc(OC)cc1 (stereo not given)	-13	162	-16	-12	-2	-9
CN(C)CCCNC(=O)CCC1CCCCC1	4	109	-2	2	-1	-5
Cc1ccc(Nc2cc(C)nc(NCc3ccccc3)n2)cc1	/	/	/	/	-5	/
O=C(O)/C=C/C(=O)Nc1ccc2c(c1)C(=O)c1cc(F)ccc1-2	14	/	/	/	/	/
Cc1cc(=O)[nH]c(SCC(=O)NCCc2ccccc2)n1	96*	82	5	7	1	2
Cc1sc2nc(SCC(=O)NCc3ccco3)n(-c3ccccc3)c(=O)c2c1C	-56	229*[fluorescence artefact?]	15	6	-1	7
CC(C)CN(CC(C)C)S(=O)(=O)N1CCC(C(=O)N2CCc3ccccc3C2)CC1	/	/	/	/	-2	/
CC(=O)Nc1ccc2c(c1)C(=O)c1ccccc1C2=O	/	/	/	/	-3	/
COCCCNCCCCSc1ccc(Cl)cc1	/	/	/	/	-2	/
CC1CCN(C(c2cccs2)c2nnnn2Cc2ccccc2)CC1 (stereo not given)	-3	104	6	5	-3	8
CN(C)c1ccc(C=Nc2ccc(N(C)C)cc2)cc1	1	78	-21	58*[fluorescence artefact?]	-1	-10
O=C(NNC1=C(C(=O)C(F)(F)F)CCC1)c1ccc(Cl)cc1	10	94	-14	-11	6.4*	-28
CCc1nnc(NC(=O)c2ccc(S(=O)(=O)N3CCCCCC3)cc2)s1	-13	87	0	1	5.4*	1
CC(C)NC(=O)CSc1nc(-c2cccs2)cc(-c2ccccc2)c1C#N	-36	255*	11	7	-7	0
CCCCc1nc2sc3c(SCC(=O)NCc4ccco4)ncnc3c2c2c1CCC2	30	575*[fluorescence artefact?]	34	43	-5	-26
Cc1cc(-c2cc(C)c(O)c(C(C)(C)C)c2)cc(C(C)(C)C)c1O	63*	/	/	/	/	/
COc1ccc(NS(=O)(=O)c2cc(NC(=O)CNC(=O)c3ccc(C)s3)ccc2Cl)cc1	/	/	/	/	14*	/
COc1cc2[nH]c(=O)n(CCCCCC(=O)N3CCN(c4ccccc4)CC3)c(=O)c2cc1OC	8	102	5	1	-2	0
SMILES	Smad3 FoxH1 inh	ERa SRC1 pot	ERa coact inh	ERb coact inh	MRP1 act	MRP reversal
CN(c1ccccc1C(=O)Nc1ccc2c(c1)OCO2)S(C)(=O)=O	-5	62	48	53*[fluorescence artefact?]	-2	/
O=c1cc(-c2ccccc2Cl)c2c([nH]1)CCC2	1	63	48	57*[fluorescence artefact?]	-2	3
Cc1noc(C)c1S(=O)(=O)N(CC(=O)O)c1ccc2c(c1)OCO2	-1	60	41	54*	-1	-2
O=C(CSc1nc2c(cnn2-c2ccccc2)c(=O)[nH]1)c1ccc(Cl)cc1	4	329*	14	8	-4	-20
Cc1cccc(NC(=O)c2sc3nc(-c4ccccc4)cn3c2C)n1	6	144	-29	-14	-1	21
O=S(=O)(O)c1cc(O)c2c(O)c(N=Nc3cccc4ccccc34)c(S(=O)(=O)O)cc2c1	3	/	/	/	/	/
Cc1nc2ccc(-c3nc4cc(N)ccc4o3)cc2[nH]1	13	72	11	15	-1	-19
COC(=O)c1ccc(CSc2nc3c(cnn3-c3ccc(C)c(C)c3)c(=O)[nH]2)o1	11	129	80*	45	-6	2
Cc1ccnc(N=Cc2c(O)ccc3oc4c(c23)CCCC4)c1	/	/	/	/	-2	/
C/C(=N\NC(=O)COc1ccc(C(C)(C)C)cc1)c1ccc(N2CCOCC2)cc1	/	/	/	/	-3	/
CCOc1ccc(C(=O)Nc2ccc(NC(=O)c3ccco3)c(Cl)c2)cc1Cl	-20	715*[fluorescence artefact?]	12	48	-6	4
O=C(O)c1cc(=O)[nH]c(SCc2ccccc2)n1	-5	/	/	/	/	/
C=CCn1c(SCC(=O)c2c(N)n(CCC)c(=O)n(C)c2=O)nc2sc(CC)cc2c1=O	-88	445*[fluorescence artefact?]	49	37	-4	-1
O=[N+]([O-])c1cccc(/C=N/NC2=CS(=O)(=O)C=C2)c1	6	/	/	/	/	/
Cc1ccc(C)c2[nH]c(=O)c(C(c3nnnn3CCc3ccccc3)N3CCOCC3)cc12 (stereo not given)	-5	102	1	7	-1	-1
Clc1ccc(OCc2nnnn2-c2ccccc2)cc1	/	/	/	/	7.3*	/
O=C(c1cccc(F)c1)N1CCN(C(=O)c2cc3ncc(Br)cn3n2)CC1	-18	66	55*	59*	-1	-2
O=C(Cn1c(=O)c2c(ncn2Cc2ccccc2)n(Cc2ccccc2)c1=O)N1CCc2ccccc21	4	98	2	-9	5.3*	16
O=C(CCc1ccccc1)Nc1ccc(N2CCOCC2)cc1	13	111	4	59*	-2	1
COc1ccc(CN=C2NC(=O)CC(C(=O)Nc3ccc(F)cc3)S2)cc1 (stereo not given)	/	/	/	/	6.7*	/
COc1ccc(C[C@@H]2C(=O)N[C@H](C)C(=O)N(C)[C@@H]3Cc4ccc(cc4)Oc4cc(ccc4O)C[C@@H](C(=O)N[C@@H](C)C(=O)N[C@H](C)C(=O)N2C)N(C)C3=O)cc1	11	/	/	/	/	/
CCOc1cc(N2CCOCC2)c(OCC)cc1NC(=O)COc1ncnc2ccccc12	3	93	-4	-5	-4	-24
CCCCOc1ccc(/C=C/C(=O)Nc2ccc([N+](=O)[O-])cc2C)cc1	/	/	/	/	5.8*	/
OC(Cc1ccccc1)(Cc1ccccc1)c1ccccc1	-2	/	/	/	/	/
CC(C)NCC[C@@H](O)c1cc2ccccc2o1	5	/	/	/	/	/
COc1ccc(N(C(=O)Cn2nnc3ccccc32)C2(C(=O)NC3CCCC3)CCCCC2)cc1	/	/	/	/	-3	/
O=C(O)[C@@H](c1ccccc1)N1Cc2ccccc2C1=O	5	597*[fluorescence artefact?]	-18	17	0	1
CCOC(=O)C1C(=O)OC(C)(C)C1C(C)C(=O)c1ccccc1 (stereo not given)	-13	102	-8	-8	-1	-1
Cc1cc(C)c(C#N)c(OCC(=O)c2ccccc2)n1	-2	108	-1	-3	-3	-12
COc1cccc(-n2nnnc2SCC(=O)Nc2ccc(C(C)=O)cc2)c1	-15	332*	33	30	2	10

Screening data as filed in PubChem BioAssay.
